Inconclusive results are not listed. A call without a number means that no potency is given here. Activity calls are given as the source filed them. The call rests on the fitted dose curve.
Assay: S16 Schwann cell PMP22 intronic element beta-lactamase assay (AID 624044); further: nearly all actives have a fitted effect of over 15% in size
Settings: S16 rat Schwann cells, PMP22 element beta-lactamase FRET, 24 h; ratio activity, negative = inhibition: at 38.3 µM (top of the series)
Text: Description: Charcot-Marie-Tooth-Association [CMTA] National Center for Advancing Translational Sciences [NCATS] Charcot-Marie-Tooth (CMT) disease was first characterized by Jean-Martin Charcot and Pierre Marie in France and, independently, by Howard Henry Tooth in England in 1886. CMT is one of the most common inherited neurological diseases, affecting approximately 1 in 2,500 Americans. […] The most prevalent type of CMT is known as CMT1A and caused by a duplication of the PMP22 gene which leads to over-expression of this protein. PMP22 is a glycosylated intrinsic membrane protein accounting for 2-5% of the myelin protein content, and its over-expression results in demyelination and subsequently axonal loss. A pair of cellular transcription-based assays was developed in the S16 rat Schwann cell lines (Hai, M., et al., 2002) stably transfected with orthogonal reporters - firefly luciferase (Fluc) and beta-lactamase (beta-Lac) - whose expression is driven by an intronic regulatory element of the PMP22 gene (Jones, E.A., et al., 2011) to recapitulate endogenous expression of PMP22. The current assay employs Blac as a reporter of PMP22 expression. A comprehensive library of approved drugs, the NCGC Pharmaceutical Collection (Huang, R., et al., 2011), was screened in the cross-validating platform of the orthogonal reporter assays to identify drug modulators inhibitory towards PMP22 expression. A set of counter-screens was devised to address non-specific activity of the library. An ATP-dependent CellTiter-Glo assay (developed by Promega Corp) was utilized to control cell viability. In addition, biochemical Fluc enzyme assay was performed to assess direct inhibition of the Fluc enzymatic activity. References Hai, M., Muja, N., DeVries, G.H., Quarles, R.H. and Patel, P.I. Comparative analysis of Schwann cell lines as model systems for myelin gene transcription studies. J Neurosci Res, 2002. 69(4): pp 497-508 Huang, R., Southall, N., Wang, Y., Yasgar A., Shinn P., Jadhav, A. , Nguyen, D.-T. and Austin, C.P., The NCGC pharmaceutical collection: a comprehensive resource of clinically approved drugs enabling repurposing and chemical genomics. Sci Transl Med, 2011. 3(80): p. 80ps16.
S16 Schwann cell PMP22 intronic element beta-lactamase assay The beta-Lac-expressing S16 cells were seeded in black clear-bottom 1536 well plates at between 500-750 cells/6uL in DMEM medium containing 10% FBS, w/o phenol red. After overnight incubation at 37 degree Celsius/5% C02, 23 nL of compounds or DMSO were delivered to each well using a pin tool, followed by 24h-incubation at 37 degree Celsius/5% C02. Then one microl of LiveBLAzer FRET B/G detection mix (Invitrogen) was added to each well. An EnVision plate reader (PerkinElmer) was used to detect the dual beta-Lac output composed of fluorescence at 460nm for beta-Lac expression and FRET at 535nm for cell viability. The % signal at 535 nm was scaled to a full range of DMSO and zero and then normalized using the maximum response observed in the screen as 100% activity. The % signal at 460nm was normalized to the average readings of potassium clavulanate (a positive control) - treated cells relative to DMSO-treated cells (0% Activity). The concentration-effect curves were then classified based on curve quality (r2), response magnitude and degree of measured activity.
Potency means the concentration at half of the fitted maximal effect.

Question: Which Potency does the source give for `Clc1ccc(CS[C@@H](Cn2ccnc2)c2ccc(Cl)cc2Cl)cc1` here?
Answer: inactive

Question: With `Cc1cc2nc3c(=O)[nH]c(=O)nc-3n(CC(O)C(O)C(O)COP(=O)(O)O)c2cc1C` (stereo not given) as the compound, how does the Potency read?
Answer: inactive

Question: For `COc1cccc(OC)c1C(=O)NC1C(=O)N2C1SC(C)(C)C2C(=O)O` (stereo not given), which Potency is on record?
Answer: inactive

Question: With `C[C@@H](O)[C@@H]1C(=O)N2C(C(=O)O)=C([C@H]3CCCO3)S[C@H]12` as the compound, how does the Potency read?
Answer: inactive

Question: Which Potency does the source give for `C[C@H](CN1c2ccccc2Sc2cccnc21)N(C)C` here?
Answer: inactive

Question: With `COc1cc(/C=C2\CCC/C(=C\c3ccc(O)c(OC)c3)C2=O)ccc1O` as the compound, how does the Potency read?
Answer: 25.1 µM (active)

Question: Which Potency does the source give for `CC(=O)OCC(=O)[C@@]1(O)CCC2C3CCC4=CC(=O)C=CC4(C)C3C(O)C[C@]21C` (stereo not given in full) here?
Answer: inactive

Question: For `CCCCCOC(=O)Nc1nc(=O)n(C2O[C@H](C)[C@@H](O)[C@@H]2O)cc1F` (stereo not given in full), which Potency is on record?
Answer: inactive

Question: Which Potency does the source give for `CC(=O)N[C@H]1[C@H](O[C@@H]2c3ccc(c(Cl)c3)Oc3cc4cc(c3O[C@@H]3O[C@H](CO)[C@@H](O)[C@H](O)C3C)Oc3ccc(cc3Cl)C[C@H]3NC(=O)[C@@H](N)c5ccc(O)c(c5)Oc5cc(O)cc(c5)[C@H](NC3=O)C(=O)N[C@H]4C(=O)N[C@H]3C(=O)N[C@@H]2C(=O)N[C@@H](C(=O)O)c2cc(O)cc(O[C@H]4O[C@H](CO)[C@@H](O)C(O)[C@@H]4O)c2-c2cc3ccc2O)O[C@H](CO)[C@@H](O)[C@@H]1O` (stereo not given in full) here?
Answer: inactive

Question: For `CNc1cc(OC)c(C(=O)N[C@@H]2CCN(Cc3ccccc3)[C@H]2C)cc1Cl`, which Potency is on record?
Answer: inactive

Question: For `CCCCC(=O)O[C@]1(C(=O)CO)CCC2C3CCC4=CC(=O)CCC4(C)C3C(O)CC21C` (stereo not given in full), which ratio activity, negative = inhibition is on record?
Answer: -11.9% (active)

Question: Which Potency does the source give for `CC1(C)SC2[C@@H](N=CN3CCCCCC3)C(=O)N2[C@H]1C(=O)O` (stereo not given in full) here?
Answer: inactive

Question: Which Potency does the source give for `CC(=O)N1CC(O)CC1C(=O)O` (stereo not given) here?
Answer: inactive

Question: Which Potency does the source give for `CNC1C(O)C(OC2C(NC(=O)C(O)CN)CC(N)C(OC3OC(CN)C(O)C(O)C3O)C2O)OCC1(C)O` (stereo not given) here?
Answer: inactive

Question: For `CN(C)CC/C=C1\c2ccccc2COc2ccc(CC(=O)O)cc21`, which Potency is on record?
Answer: inactive

Question: Which Potency does the source give for `CCOc1ccccc1O[C@@H](c1ccccc1)[C@@H]1CNCCO1` here?
Answer: inactive

Question: For `OC[C@@H]1O[C@](CO)(O[C@H]2O[C@H](CO)[C@@H](O)[C@H](O)[C@H]2O)[C@H](O)[C@H]1O`, which Potency is on record?
Answer: inactive

Question: For `CC(=O)NC1[C@H](O)C[C@@](O)(C(=O)O)O[C@H]1[C@H](O)[C@H](O)CO` (stereo not given in full), which Potency is on record?
Answer: inactive

Question: Which Potency does the source give for `C=CCN1CC(C(=O)N(CCCN(C)C)C(=O)NCC)CC2c3cccc4[nH]cc(c34)CC21` (stereo not given) here?
Answer: inactive

Question: For `C=C1CC[C@H](O)C/C1=C/C=C1\CCC[C@]2(C)[C@@H]([C@H](C)CC[C@@H](O)C(C)(C)O)CC[C@@H]12`, which Potency is on record?
Answer: inactive

Question: With `O=[N+]([O-])O[C@H]1CO[C@H]2[C@@H]1OC[C@H]2O` as the compound, how does the Potency read?
Answer: inactive

Question: Which Potency does the source give for `Cc1cc(O)c2c(c1)OC1(C)CCC3C(C)(C)CCCC34COC2C14` (stereo not given) here?
Answer: inactive

Question: For `C[S+](C)CC[C@H](N)C(=O)O`, which Potency is on record?
Answer: inactive

Question: Which Potency does the source give for `COc1ccc(S(=O)(=O)N2c3ccc(Cl)cc3[C@](O)(c3ccccc3Cl)[C@@H]2C(=O)N2CCC[C@H]2C(N)=O)cc1OC` here?
Answer: inactive

Question: With `CO/N=C(/C(=O)N[C@@H]1C(=O)N2C(C(=O)O)=C(CSC(=O)c3ccco3)CSC12)c1csc(N)n1` (stereo not given in full) as the compound, how does the Potency read?
Answer: inactive

Question: With `O=C(O)CC(O)CC(O)/C=C/c1c(C2CC2)nc2ccccc2c1-c1ccc(F)cc1` (stereo not given) as the compound, how does the Potency read?
Answer: inactive

Question: With `OCC1OC(O)C(O)C(O)C1O` (stereo not given) as the compound, how does the Potency read?
Answer: inactive

Question: Which Potency does the source give for `CC1=C[C@@H](O)CC(C)(C)[C@@H]1/C=C/C(C)=C/C=C/C(C)=C/C=C/C=C(C)/C=C/C=C(C)/C=C/C1=C(C)C[C@H](O)CC1(C)C` here?
Answer: inactive

Question: For `CC1(C(=O)O)CCC2(C)CCC3(C)C(=CC(=O)C4C5(C)CCC(O)C(C)(C)C5CCC43C)C2C1` (stereo not given), which Potency is on record?
Answer: inactive

Question: For `CC(=O)CC(c1ccccc1)C1C(=O)Oc2ccccc2C1=O` (stereo not given), which Potency is on record?
Answer: inactive

Question: With `CC[C@H]1OC(=O)[C@H](C)C(=O)[C@H](C)[C@@H](OC2O[C@H](C)C[C@H](N(C)C)[C@@H]2O)[C@@](C)(OC)C[C@@H](C)C(=O)[C@@H](C)C2N(CCCCn3cnc(-c4cccnc4)c3)C(=O)O[C@@]21C` (stereo not given in full) as the compound, how does the Potency read?
Answer: inactive

Question: With `O=C(O)c1ccccc1-c1c2ccc(=O)cc-2oc2cc(O)ccc12` as the compound, how does the Potency read?
Answer: inactive

Question: With `CC1CN(c2c(F)c(N)c3c(=O)c(C(=O)O)cn(C4CC4)c3c2F)CC(C)N1` (stereo not given) as the compound, how does the Potency read?
Answer: inactive

Question: Which Potency does the source give for `CO/N=C(/C(=O)N[C@@H]1C(=O)N2C(C(=O)O)=C(CSc3cnns3)CS[C@H]12)c1csc(N)n1` here?
Answer: inactive

Question: For `C[C@]12CC[C@@H]3c4ccc(O)cc4CC[C@H]3[C@@H]1CCC2OC(=O)CCC1CCCC1` (stereo not given in full), which Potency is on record?
Answer: inactive

Question: Which Potency does the source give for `C[N+]12CCCC[C@@H]1CCC(=C(c1cccs1)c1cccs1)C2` (stereo not given in full) here?
Answer: inactive

Question: Which Potency does the source give for `C[C@@](Cc1ccccc1)(NC(=O)CN)c1ccccc1` here?
Answer: inactive

Question: With `C[C@]12CCC(=O)C=C1[C@@H]1C[C@H]1[C@H]1[C@@H]3[C@@H]4C[C@H]4[C@@]4(CCC(=O)O4)[C@@]3(C)CC[C@@H]12` as the compound, how does the Potency read?
Answer: inactive

Question: With `C[n+]1c2cc(N)ccc2cc2ccc(N)cc21` as the compound, how does the Potency read?
Answer: inactive

Question: Which Potency does the source give for `NC(C(=O)O)c1ccc(O)cc1` (stereo not given) here?
Answer: inactive
